# High-throughput results deposited in PubChem by National Center for Advancing Translational Sciences (NCATS).
# Lamin A splicing – LMNA splicing modulation; HeLa LMNA splicing GFP/RFP minigene ratio, 48 h; Potency, µM (doses to about 46.1 µM), without a hit: at the highest dose ratio change, negative = inhibition, usual class: inhibitors; actives 0.01% (n = 200,000); AID 1487; active = well fitted inhibition curve with a large enough effect in the signal ratio, with a control signal flat, not every such curve was filed as active; inconclusive = small, poorly fitted or top-dose-only effect, or effect the other way, or a change in a side signal; the % refers to the signal ratio; note: potency is the fitted concentration of half-maximal effect
#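 S3 HeLa cells stably expressing lamin A-EGFP splicing minigene plus DsRed2, 600 cells/well, 48 h compound exposure at 37C. Laser-scanning cytometry; analysed as GFP (500-530 nm)/RFP (575-640 nm) total intensity ratio; 0.5% DMSO vehicle.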
# KinaseGlo FLuc – Kinase-Glo luciferase inhibition (counter-screen). Q27757. Kinase-Glo luciferase, ATP luminescence, 8 min. Potency, µM (series often up to 38.3 µM), inactives show at the highest dose activity change, negative = inhibition, most hits filed as inhibitors. actives 0.28% (n = 200,000). AID 1379; active = well fitted inhibition curve with a large enough effect; inconclusive = small, poorly fitted or top-dose-only effect; note: potency is the fitted concentration of half-maximal effect; nearly all actives have a fitted effect of over 60% in size
#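 Inhibition of Kinase-Glo luciferase light generation was assessed at 10 uM ATP in pH 7.2 imidazole buffer, with luminescence measured after eight minutes at ambient temperature.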
# ALDH1A1 inh – blocks purified human ALDH1A1 activity. AID 1030. Purified ALDH1A1, NADH fluorescence, propionaldehyde substrate. actives 7.3% (n = 220,000). Potency, µM (top dose mostly 75.3 µM), without a hit: at the highest dose activity, negative = inhibition, actives largely listed as inhibitors;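 note: potency is the fitted concentration of half-maximal effect; plate controls were no enzyme wells and a reference inhibitor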
# Target sequence (P00352 whole entry, looked up): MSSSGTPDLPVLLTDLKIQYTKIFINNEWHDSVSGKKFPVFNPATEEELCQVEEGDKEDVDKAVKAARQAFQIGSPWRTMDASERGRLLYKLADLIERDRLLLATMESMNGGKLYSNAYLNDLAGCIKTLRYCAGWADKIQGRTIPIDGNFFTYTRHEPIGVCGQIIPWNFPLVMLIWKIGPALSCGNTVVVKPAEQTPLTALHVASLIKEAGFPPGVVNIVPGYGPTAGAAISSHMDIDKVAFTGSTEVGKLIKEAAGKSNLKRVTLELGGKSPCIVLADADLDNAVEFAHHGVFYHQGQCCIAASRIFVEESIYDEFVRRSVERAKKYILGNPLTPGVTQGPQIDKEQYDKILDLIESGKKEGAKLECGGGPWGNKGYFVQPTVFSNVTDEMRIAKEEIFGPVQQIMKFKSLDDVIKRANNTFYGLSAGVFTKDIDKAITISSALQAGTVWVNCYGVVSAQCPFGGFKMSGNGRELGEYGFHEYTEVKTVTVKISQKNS
# HPGD inh – inhibitors of human 15-hydroxyprostaglandin dehydrogenase (HPGD); P15428; purified HPGD, NADH fluorescence kinetic, PGE2 substrate; Potency, µM, for inactives: at the highest dose activity change, negative = inhibition, actives largely listed as inhibitors; actives 4.3% (n = 150,000); note: potency is the fitted concentration of half-maximal effect
#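 20 nM HPGD preincubated 15 min at room temperature with compound in 50 mM Tris-HCl pH 8, 0.01% Tween 20. Started with 1 mM NAD+ and 30 uM prostaglandin E2; NADH fluorescence (360/450 nm) read 5 times over 30-s intervals, last minus first.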
# IMPase inh – IMPase inhibition in cells; P97697; CHO-M1 cells, IP1 accumulation, HTRF TR-FRET ratio; inhibition (IP1 accumulation), % at 46.1 µM; 120,000 tested, under 10 active; active = well fitted curve in the direction sought with a large enough effect in the signal ratio, not every such curve was filed as active; inconclusive = small, poorly fitted or top-dose-only effect, or a change in a side signal; inactive = no such curve, though single readings can be large or run the other way; the % refers to the signal ratio;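 note: cells stimulated with carbachol in lithium chloride buffer; plate controls were DMSO basal wells for no effect and reference inhibitor wells for full effect; higher means more IMPase inhibition seen as more IP1 and lower FRET ratio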
# Target sequence (P97697 whole entry, looked up): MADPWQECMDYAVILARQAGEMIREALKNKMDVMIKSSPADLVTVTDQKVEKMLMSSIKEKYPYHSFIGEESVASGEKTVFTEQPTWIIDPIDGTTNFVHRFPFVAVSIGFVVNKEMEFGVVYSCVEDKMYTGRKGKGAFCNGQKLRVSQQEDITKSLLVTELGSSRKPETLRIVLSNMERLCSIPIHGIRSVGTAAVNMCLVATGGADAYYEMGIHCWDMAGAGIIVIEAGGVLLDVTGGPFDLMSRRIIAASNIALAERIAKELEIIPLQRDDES
#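 Carbachol-driven Gq signalling in CHO-M1 cells (2000/well) generates IP1. Compounds that block IMPase raise IP1 and so reduce the FRET signal from Eu-anti-IP1 and d2-IP1 after a 10 min room-temperature lysis.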
# PNC inhibitor – perinucleolar compartment assembly inhibition; actives 3.1% (n = 140,000); PC3M PTB-GFP, PNC prevalence imaging, 16 h; active compounds read low; activity change (PNC), negative = inhibition, % at 10 µM; AID 2417;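 active = readout at or below -70, meaning at least 70% loss of cells showing the perinucleolar compartment, a nuclear body marking cancer cells; inconclusive = readout between -30 and a set limit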;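 note: plate controls were DMSO wells for no effect and camptothecin positive control wells for full effect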
#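 Read-out is percentage of cells bearing a perinucleolar compartment, from automated 20x imaging of fixed, Hoechst-stained PC3M PTB-GFP cells. Cells were seeded 4 h, then exposed 16 h to compound (23 nl of library stock) in duplicate plates.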
# The depositor's hits bear a star; ? = inconclusive; nt = no result shown; [ ] = dose if it differs, or a comment. Most compounds without a hit are left out; they make up all but 10% or so of the library. Unless noted, calls come from the whole dose curve; as a rule, active = well fitted inhibition curve with a large enough effect (not every such curve was filed as active); inconclusive = small, poorly fitted or top-dose-only effect, or another doubt; inactive = no such curve, though single readings can be large or run the other way. Unless noted, % is set by controls: 0 for no effect and ±100 for the full control effect.
SMILES,Lamin A splicing,KinaseGlo FLuc,ALDH1A1 inh,HPGD inh,IMPase inh,PNC inhibitor
CSc1nc2nc3c(cc2c(=O)n1-c1ccccc1)COC(C)(C)C3,20%[46 µM],0%,14µM*,nt,nt,nt
Cc1ccc(NC(=O)c2c(C(=O)Nc3ccccc3)sc3nc(C)cc(=O)n23)cc1,20%[46 µM],-1%,4.5µM*,nt,nt,nt
O=C(COC(=O)c1cccc([N+](=O)[O-])c1)c1ccc(OCc2ccccc2)cc1,-6%,0%,14µM*,-9%,nt,-116*
Cc1cccc(NC(=O)CSc2nc(N)cc(N)n2)c1,-3%,4%,6%,-13%,6,-28
O=C(Cc1cccs1)NCCCc1ccccc1,?,-3%,11%,nt,nt,nt
CC(C(=O)NC1CCCC1)N1CCN(Cc2ccccc2)CC1 (centres undefined),nt,-1%,3.5µM*,nt,nt,nt
COCCN=C1NN=C(c2ccc(NC(C)=O)cc2)CS1,-11%[46 µM],3%,?,nt,nt,nt
Cc1cc(C)cc(NC(=O)C(Cc2ccccc2)N2Cc3ccccc3C2=O)c1 (centres undefined),-2%[46 µM],nt,nt,nt,nt,nt
CCCCCCCCCCCCCCCCOC[C@H](COP(=O)([O-])OCC[N+](C)(C)C)OC(=O)NC,nt,2%,-1%,-7%,nt,nt
Cc1ccc(-c2nn3c(C)nnc3s2)cc1NC(=O)c1ccc(-c2cccc(Cl)c2)o1,-2%,-3%,?,22µM*,-3,-8
CN1CCN(c2ncc3nc(-c4cc(F)cc(F)c4)c(=O)n(CCc4ccccc4)c3n2)CC1,11%,nt,?,nt,nt,nt
O=C(Cc1cccs1)NCc1ccccc1F,11%,-2%,0%,25µM*,12,-23
COc1ccccc1N1CCN(C(=O)/C=C/c2ccccc2)CC1,7%,3%,1%,-10%,-6,-100*
COc1cccc(/C=N/NC(=O)c2c(-c3ccccc3)noc2C)c1,-7%,0%,5%,-5%,10,20
COc1ccc(Cc2nnc(-c3ccccc3)o2)cc1,nt,1%,4%,nt,nt,nt
CCN(CC)CCn1c(-c2ccccc2)nc2c(NC3CCCCC3)nc(C)nc21,nt,-3%,?,-29%,nt,nt
CC(=O)N1CCN(C(=S)c2ccc([N+](=O)[O-])cc2)CC1,-9%,6%,22µM*,32µM*,3,14
COc1cc(/C=C(\NC(C)=O)C(=O)NC(C)(C)CC(C)(C)C)ccc1OC(C)=O,-11%,-4%,5%,-8%,nt,28
O=C1c2ccccc2S(=O)(=O)N1CC(O)Cn1ccc2ccccc21 (centres undefined),10%,2%,13µM*,-19%,0,30
COc1ccc(Cn2nnnc2CN(Cc2cc3cccc(C)c3[nH]c2=O)C2CCCC2)cc1,4%,-4%,?,-16%,1,28
Cn1ncc2c(Nc3cccc(C(=O)O)c3)ncnc21,5%,0%,13µM*,-18%,3,67
O=C(N=Nc1c(O)[nH]c2ccccc12)c1ccc(CN2CCOCC2)cc1,20%[46 µM],8%,-11%,nt,nt,nt
O=[N+]([O-])c1ccc(C(=S)N2CCN(c3ccc(F)cc3)CC2)cc1,?,2%,10µM*,nt,nt,nt
COc1ccc(-c2cc(C(C)=O)c(C)n2CCC(=O)Nc2ccc(C)cc2Cl)cc1,13%[46 µM],nt,nt,nt,nt,nt
CC(NC(=O)C1CCCCC1)C(=O)NC1=NCCS1 (centres undefined),1%,-2%,-9%,-14%,1,-112*
SMILES,Lamin A splicing,KinaseGlo FLuc,ALDH1A1 inh,HPGD inh,IMPase inh,PNC inhibitor
N#CC1=C(SCc2ccccc2Cl)NC(=O)C(C(N)=O)C1 (centres undefined),-1%,-1%,16µM*,-9%,-7,-1
O=C(COC(=O)c1cccs1)NCCC1=CCCCC1,-6%,-6%,8%,18µM*,-2,?
O=C(CCN1C(=O)C2CCCCC2C1=O)Nc1ccc(F)c(F)c1F (centres undefined),nt,-3%,10µM*,nt,nt,nt
Cc1[nH]c2ccccc2c1N=Nc1ccc(F)cc1,-5%[9.22 µM],0%,3%,nt,nt,nt
CCOc1ccc(S(=O)(=O)Nc2ccc(S(=O)(=O)N3CCOCC3)cc2)cc1,-1%,2%,?,-14%,0,?
O=C(c1cccc(F)c1)N1CCC[C@@]2(CCN(c3ccccc3)C2)C1,nt,-4%,1.1µM*,7.9µM*,nt,nt
COc1ccccc1CN1CCN(Cc2nc(Cc3ccccc3)no2)CC1,?,3%,-2%,nt,nt,nt
Cc1cc(C)cc(NC(=O)CSc2nnc(COc3ccccc3Cl)o2)c1,nt,nt,nt,nt,3,nt
CSc1ncc(C(=O)NCc2ccc(C)cc2)c(C)n1,-9%[46 µM],nt,nt,nt,nt,nt
CCCCCCC(=O)N(O)C1CC(=O)N(Cc2ccccc2)C1=O (centres undefined),?,4%,3.5µM*,18µM*,-12[1.84 µM],?
COc1cc(C)c(NC(=S)Nc2ccc(C)c(Cl)c2)cc1OC,2%,1%,?,-13%,nt,-18
NNC(=O)c1ccc([N+](=O)[O-])c(CS(=O)(=O)c2ccc(Cl)cc2)c1,9%,-5%,11µM*,-19%,-3,-11
Cc1ccc(CNS(=O)(=O)c2ccc(C(C)(C)C)cc2)n1C,8%,0%,8.9µM*,-11%,0,38
O=C(NC(=S)Nc1ccc(S(=O)(=O)Nc2ccccc2)cc1)C1CC1,10%[46 µM],0%,22µM*,nt,nt,nt
CCOC(=O)CNC(c1ccccc1)c1cc(Br)ccc1NC(=O)c1ccc(Cl)cc1 (centres undefined),nt,nt,nt,nt,-8,nt
CCOC(=O)c1ccc(NC(=O)C2Cc3ccccc3C(=O)O2)cc1 (centres undefined),nt,nt,nt,nt,-1,nt
CCC(CC)NC(=O)COC(=O)c1cc(Br)ccc1Cl,-4%,-1%,4%,32µM*,nt,?
Cc1ccccc1NC(=S)NC(NC(=O)COc1ccccc1)C(Cl)(Cl)Cl (centres undefined),?,nt,?,nt,-24,-22
Nc1nc2c(ncn2C2CC(O)C(CO)O2)c(=O)[nH]1 (centres undefined),-3%,-3%,-5%,-3%,nt,nt
CCCN1C(=O)/C(=C/c2ccc3c(c2)OCO3)NC1=S,nt,0%,2.2µM*,nt,nt,nt
c1ccc(-c2nc(-c3cccs3)c(NC3CCCCC3)o2)cc1,nt,-2%,2%,-10%,nt,nt
Cc1ccc(CNC(=O)c2ccc3c(=O)n(CC4CCCO4)c(=S)[nH]c3c2)cc1 (centres undefined),5%,2%,?,-9%,-6,12
O=C(NCc1ccccc1)c1cc2ccccc2o1,1%[46 µM],1%,?,18µM*,5,-20
COc1ccc(Br)cc1CNC(=O)C1CCN(S(=O)(=O)N2CCCCC2)CC1,7%[0.0737 µM],1%,13µM*,-7%,3,78
